An excerpt weighted towards active compounds, which were near 5.5% of everything screened.
Giardia kill: Giardia lamblia killing; AID 540267; Giardia lamblia trophozoite viability; activity change, % at 7.66 µM, hits read low; 340,000 compounds, 0.15% hits; in the data active = activity change below about -80%; inconclusive = between about -30% and that limit;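 also: parasites exposed to compound for two days anaerobically before the ATP read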
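ATP-content bioluminescence gauges trophozoite survival. Cells (100/well) receive compound and incubate anaerobically for 48 hrs at 37 deg C; detection reagent follows for 15-30 min at room temperature.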
Sfp PPTase inh: Sfp phosphopantetheinyl transferase inhibition | 310,000 compounds, 3.5% hits | Potency, µM, usual class: inhibitors | Biochemical Sfp PPTase activity, qHTS | Q9F4F7;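 also: the enzyme is Sfp with the accession as filed and its product quenches rhodamine fluorescence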
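Fluorescence-quenching assay with 15 nM Sfp, 5 uM rhodamine-CoA and 12.5 uM BHQ-2-labelled ybbR peptide in pH 7.6 Hepes/MgCl2 buffer. Enzyme was pre-incubated with compound for 15 min at room temperature. Rate was taken from the 30-min fluorescence change (525/598 nm).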
ELG1 repair inh: blocks ELG1-dependent DNA repair in HEK293T cells; HEK293T ELG1-luciferase reporter, luminescence, 16 h; DNA damage induced by 5-fluorouridine; 330,000 compounds, 2.3% hits; Potency, µM (doses to about 46.1 µM), actives largely listed as inhibitors; AID 504467; also: nearly all actives have a fitted effect of over 55% in size
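HEK293T cells expressing luciferase-tagged ELG1 (2,000/well) received 5-Fluorouridine plus compound or DMSO for 16 hr at 37 °C. Luciferase was read by ONE-Glo luminescence after 30 min at room temperature.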
Coupling enz: coupling enzyme interference in Giardia aldolase counter-screen; coupling enzyme system counterscreen, AmpLite Red fluorescence; activity change, negative = inhibition, % at 58.2 µM, hits read low; 290,000 compounds, 0.67% hits; AID 2472; in the data active = activity change below about -30%
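Counterscreen lacking aldolase: glyceraldehyde-3-phosphate coupling-enzyme reagent preincubated 10 min at RT with compound (at 57.5 uM final), then substrate/coupling system with AmpLite Red added; fluorescence read at 525/598 nm after 20 min RT.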
ELG1 FLuc counter: luciferase inhibition in cell-free luciferin readout for ELG1 hits; AID 624247; Potency, µM (titrated, usually from 46.1 µM), most hits filed as inhibitors; shares compounds with ELG1 repair inh; 350 compounds, 3% hits; cell-free firefly luciferase luminescence counter-screen, ViewLux
ELG1-Luc inh: inhibits ELG1-dependent DNA repair in HEK293T cells, confirmed. Potency, µM (top dose mostly 46.1 µM), hits mostly inhibitors. shares compounds with ELG1 repair inh. 670 compounds, 68% hits. HEK293T ELG1-luciferase levels, luminescence; cells co-treated with 5-fluorouridine; also: nearly all actives have a fitted effect of over 55% in size
Target sequence (Q96QE3 whole entry, looked up): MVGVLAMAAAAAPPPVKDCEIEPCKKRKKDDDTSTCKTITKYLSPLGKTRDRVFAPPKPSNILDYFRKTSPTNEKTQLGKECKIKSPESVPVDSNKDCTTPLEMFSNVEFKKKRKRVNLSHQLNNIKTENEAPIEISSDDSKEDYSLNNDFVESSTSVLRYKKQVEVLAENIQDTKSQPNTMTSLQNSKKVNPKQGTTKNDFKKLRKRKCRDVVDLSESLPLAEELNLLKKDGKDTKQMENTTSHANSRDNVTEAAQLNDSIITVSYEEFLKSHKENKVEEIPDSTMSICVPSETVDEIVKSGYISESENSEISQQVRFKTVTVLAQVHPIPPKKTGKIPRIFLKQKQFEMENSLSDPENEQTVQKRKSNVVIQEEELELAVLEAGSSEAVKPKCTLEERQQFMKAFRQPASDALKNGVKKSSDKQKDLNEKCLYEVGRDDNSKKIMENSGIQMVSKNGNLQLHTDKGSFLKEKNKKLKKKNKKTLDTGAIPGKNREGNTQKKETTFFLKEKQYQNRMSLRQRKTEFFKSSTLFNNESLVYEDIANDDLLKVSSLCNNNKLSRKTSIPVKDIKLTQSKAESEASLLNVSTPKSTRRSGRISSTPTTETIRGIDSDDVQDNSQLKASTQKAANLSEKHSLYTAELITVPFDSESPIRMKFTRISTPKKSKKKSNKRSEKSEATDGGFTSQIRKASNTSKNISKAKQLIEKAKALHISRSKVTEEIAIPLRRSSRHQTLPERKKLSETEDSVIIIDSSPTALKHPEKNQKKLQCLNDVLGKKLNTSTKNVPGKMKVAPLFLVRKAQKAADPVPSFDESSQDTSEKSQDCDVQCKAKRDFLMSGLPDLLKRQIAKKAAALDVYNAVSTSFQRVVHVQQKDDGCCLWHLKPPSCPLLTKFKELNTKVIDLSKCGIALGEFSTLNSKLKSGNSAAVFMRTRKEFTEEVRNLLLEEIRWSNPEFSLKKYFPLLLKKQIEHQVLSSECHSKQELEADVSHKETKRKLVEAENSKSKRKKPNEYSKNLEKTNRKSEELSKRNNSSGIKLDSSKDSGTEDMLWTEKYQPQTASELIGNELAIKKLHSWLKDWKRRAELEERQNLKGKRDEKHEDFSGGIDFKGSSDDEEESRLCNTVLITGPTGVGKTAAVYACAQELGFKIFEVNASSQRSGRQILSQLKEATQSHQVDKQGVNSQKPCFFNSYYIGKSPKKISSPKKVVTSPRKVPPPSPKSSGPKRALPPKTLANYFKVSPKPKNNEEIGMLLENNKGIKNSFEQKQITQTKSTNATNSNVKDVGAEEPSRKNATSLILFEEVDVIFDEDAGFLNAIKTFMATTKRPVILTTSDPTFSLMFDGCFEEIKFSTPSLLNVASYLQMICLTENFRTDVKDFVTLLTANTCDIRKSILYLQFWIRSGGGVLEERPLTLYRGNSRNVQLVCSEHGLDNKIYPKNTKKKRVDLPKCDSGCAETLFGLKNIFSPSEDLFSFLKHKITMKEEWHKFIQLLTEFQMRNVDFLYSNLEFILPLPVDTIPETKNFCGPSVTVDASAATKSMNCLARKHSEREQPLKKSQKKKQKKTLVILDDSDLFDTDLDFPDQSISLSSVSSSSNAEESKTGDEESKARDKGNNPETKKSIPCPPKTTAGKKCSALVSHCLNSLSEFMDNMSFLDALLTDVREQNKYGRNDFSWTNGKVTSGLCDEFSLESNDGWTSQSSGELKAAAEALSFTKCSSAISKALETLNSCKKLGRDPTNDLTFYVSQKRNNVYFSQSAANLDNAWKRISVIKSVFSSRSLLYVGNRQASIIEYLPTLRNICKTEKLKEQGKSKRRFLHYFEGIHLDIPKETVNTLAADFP
ELG1 MMS Luc: confirmation of human ELG1 repair inhibitors, MMS stimulated; shares compounds with ELG1 repair inh; HEK293T luciferase-tagged ELG1 level, MMS stimulated; Potency, µM (titrated, usually from 46.1 µM), hits mostly inhibitors; 670 compounds, 53% hits; also: nearly all actives have a fitted effect of over 60% in size
ELG1 5FU viab: confirmation of ELG1 repair inhibitors: viability with 5FU; shares compounds with ELG1 repair inh; cell viability with 5-FU, ELG1-dependent repair; Potency, µM (top dose mostly 46.1 µM), most hits filed as cytotoxic; 670 tested, under 10 active;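 also: ELG1-luc HEK293T cells cotreated with 5-fluorouridine at 10 µM final; viability measured 16 h after compound addition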
ELG1 MMS cell: confirmation of ELG1 repair inhibitors: viability with MMS. shares compounds with ELG1 repair inh. Cell viability with MMS, ELG1-dependent DNA repair. Potency, µM (highest dose often 46.1 µM), hits mostly cytotoxic. 670 compounds, 33% hits;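 also: ELG1-luc HEK293T cells co-treated with 10 µM MMS; viability read 16 h after compound addition; nearly all actives have a fitted effect of over 60% in size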
Cell viab unstim: counter-screen for ELG1 repair inhibitors: unstimulated cell viability | AID 624252 | 900 compounds, 8% hits | Potency, µM (top dose mostly 45.9 µM), most hits filed as cytotoxic | cell viability counter-screen, unstimulated, luminescence | shares compounds with ELG1 repair inh;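 also: compound exposure lasted 16 hours before reading; nearly all actives have a fitted effect of over 55% in size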
FLuc enzyme: counter-screen for ELG1 repair inhibitors: firefly luciferase inhibition | shares compounds with ELG1 repair inh | purified firefly luciferase, luminescence counter-screen | Potency, µM (top dose mostly 57.5 µM), most hits filed as inhibitors | 350 compounds, 10% hits | AID 624253
Numbers stand for hits; i = inactive; ? = inconclusive; nt = not tested or not shown. Unless noted, calls follow the shape of the dose curve; as a rule, active = well fitted curve in the direction sought with a large enough effect; inconclusive = small, poorly fitted or top-dose-only effect, or another doubt; inactive = no such curve, though single readings can be large; an effect the other way counts as inactive or inconclusive.

SMILES	Giardia kill	Sfp PPTase inh	ELG1 repair inh	Coupling enz	ELG1-Luc inh	ELG1 MMS Luc	ELG1 5FU viab	ELG1 MMS cell	Cell viab unstim	others
O=C(/C=C/c1ccc(Cl)cc1Cl)c1ccc[nH]1	i	i	?	i	nt	nt	nt	nt	nt
CC1(C)Cc2c(C#N)c(SCc3ccccc3)nc(N3CCOCC3)c2CO1	i	i	2.3µM	i	2.2µM	i	?	i	i
O=C(CSc1nc2ccc(Nc3nc(N4CCOCC4)nc(N4CCOCC4)n3)cc2s1)Nc1ccccc1Cl	i	?	2.9µM	i	4µM	i	?	i	i	ELG1 FLuc counter=?;FLuc enzyme=i
Cc1cc(C)cc(-c2cc3c(c(-c4c(O)c(-c5cc(C)cc(C)c5)cc5c4CCCC5)c2O)CCCC3)c1	nt	i	nt	i	nt	nt	nt	nt	nt
C/C(O)=C\c1nc2ccccc2oc1=O	i	?	i	i	nt	nt	nt	nt	nt
COC(=O)C/C=C\[C@@H](C)[C@@H](/C=N\O[C@@H]1O[C@H](COC(C)=O)[C@H](OC(C)=O)[C@H](OC(C)=O)[C@H]1OC(C)=O)OC	nt	i	nt	i	nt	nt	nt	nt	nt
COc1cccc(-c2nc(CS(=O)(=O)CC(=O)Nc3ccc(C(C)=O)cc3)c(C)o2)c1	i	i	?	nt	nt	nt	nt	nt	nt
COc1ccc(NC(=O)COC(=O)C2CCC2)cc1Cl	i	i	i	nt	nt	nt	nt	nt	nt
O=C(Nc1ccncc1)Nc1cccc(F)c1	i	i	?	i	nt	nt	nt	nt	nt
NC(=O)CSc1nnc(-c2ccc(S(=O)(=O)N3CCCC3)cc2)n1Cc1ccco1	i	?	i	i	nt	nt	nt	nt	nt
COc1ccc(-c2cc(-c3ccc(C)cc3)nc(SCc3nnc(-c4ccccc4)o3)c2C#N)cc1OC	i	i	2.91µM	i	3.15µM	i	?	i	i	ELG1 FLuc counter=i;FLuc enzyme=i
CCC1CCCCN1CCCNC(=O)c1ccc2nc(N3CCC(C)CC3)sc2c1 (configuration not stated)	i	i	?	i	nt	nt	nt	nt	i	ELG1 FLuc counter=i;FLuc enzyme=?
CCCCNC(=O)C(c1ccc(OCC(=O)OC)c(C(=O)OC)c1)N(Cc1ccccn1)C(=O)CCCCCN1C(=O)NC(c2ccc(-c3ccccc3)cc2)C(C(=O)OCc2ccccc2)=C1C (configuration not stated)	nt	i	nt	i	nt	nt	nt	nt	nt
Cc1noc(C)c1-c1ccc2ncnc(N3CCC(C(=O)O)CC3)c2c1	nt	i	nt	i	nt	nt	nt	nt	nt
Cc1[nH]n(-c2nc(-c3ccc(Cl)cc3)cs2)c(=O)c1N=Nc1ccc(O)cc1	i	i	4.1µM	i	16µM	16µM	?	28µM	?
COc1ccc(NC(=O)CNC(=O)c2nn(-c3ccc(OC)c(Cl)c3)c(=O)c3ccccc23)c(OC)c1	i	i	5.8µM	i	3.54µM	i	i	i	?	ELG1 FLuc counter=i;FLuc enzyme=i
O=C(N/N=C/c1cc(Br)ccc1OC(=O)c1ccc(Br)cc1)c1ccncc1	i	i	4.1µM	i	?	16µM	i	?	i
CN1CC[C@]2(CCN3CCc4c(oc5ccccc45)[C@@H]3C2)N(C)C1=O	i	nt	?	nt	nt	nt	nt	nt	nt
Cc1ccccc1NC(=O)c1ccc2c(c1)C(=O)N(CC(C)C)C2=O	i	i	i	i	nt	nt	nt	nt	nt
O=C(CN1CSCC1=O)N1CCN(S(=O)(=O)c2cc(C(F)(F)F)ccc2Cl)CC1	i	nt	i	nt	nt	nt	nt	nt	nt
COC(=O)[C@@]1(Cc2ccccc2)[C@H]2c3cc(C(=O)N(C)C)n(Cc4cc(C)n(C)n4)c3C[C@H]2CN1C(=O)c1ccccc1	nt	i	nt	i	nt	nt	nt	nt	nt
CC12CCC(C[N+](C)(CCC[N+](C)(C)C)C1)C2(C)C (configuration not stated)	nt	i	nt	nt	nt	nt	nt	nt	nt

Source: PubChem BioAssay (National Center for Advancing Translational Sciences (NCATS))
